# Columns and labels:
# [1] = molecular target: Dual specificity protein kinase CLK3 (Homo sapiens) (UniProt P49761); conditions: at 1 µM;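 also: each value is the mean inhibition of CLK3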
# [2] = molecular target: Dual specificity tyrosine-phosphorylation-regulated kinase 1A (Homo sapiens) (UniProt Q13627); conditions: at 0.1 µM
# [3] = molecular target: Dual specificity tyrosine-phosphorylation-regulated kinase 1A (Homo sapiens) (UniProt Q13627); conditions: at 1 µM
# [4] = molecular target: Dual specificity tyrosine-phosphorylation-regulated kinase 1B (Homo sapiens) (UniProt Q9Y463); conditions: at 0.1 µM
# [5] = molecular target: Dual specificity tyrosine-phosphorylation-regulated kinase 1B (Homo sapiens) (UniProt Q9Y463); conditions: at 1 µM
# [6] = molecular target: T1, Dual specificity tyrosine-phosphorylation-regulated kinase 2 (Homo sapiens) (UniProt Q92630); conditions: at 0.1 µM
# T1 sequence (whole entry): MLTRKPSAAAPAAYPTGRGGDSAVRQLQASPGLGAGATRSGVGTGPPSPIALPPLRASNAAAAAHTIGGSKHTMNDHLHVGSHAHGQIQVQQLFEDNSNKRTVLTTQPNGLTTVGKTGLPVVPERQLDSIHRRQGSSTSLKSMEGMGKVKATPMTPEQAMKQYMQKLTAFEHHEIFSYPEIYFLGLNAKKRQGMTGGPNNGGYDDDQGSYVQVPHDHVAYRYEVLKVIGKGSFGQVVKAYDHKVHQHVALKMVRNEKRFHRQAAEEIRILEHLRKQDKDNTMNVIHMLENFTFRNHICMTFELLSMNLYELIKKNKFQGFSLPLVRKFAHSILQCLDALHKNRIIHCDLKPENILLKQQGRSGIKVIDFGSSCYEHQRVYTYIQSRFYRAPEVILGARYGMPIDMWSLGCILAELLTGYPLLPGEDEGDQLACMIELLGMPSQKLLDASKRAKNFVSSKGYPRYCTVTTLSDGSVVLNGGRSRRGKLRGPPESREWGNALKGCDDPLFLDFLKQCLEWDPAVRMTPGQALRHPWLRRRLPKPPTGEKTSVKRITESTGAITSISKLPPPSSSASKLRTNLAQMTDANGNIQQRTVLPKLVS
# [7] = molecular target: T1, Dual specificity tyrosine-phosphorylation-regulated kinase 2 (Homo sapiens); conditions: at 1 µM
# [8] = molecular target: Glycogen synthase kinase-3 alpha (Homo sapiens) (UniProt P49840); conditions: at 0.1 µM
# [9] = molecular target: Glycogen synthase kinase-3 alpha (Homo sapiens) (UniProt P49840); conditions: at 1 µM
# [10] = molecular target: Glycogen synthase kinase-3 beta (Homo sapiens) (UniProt P49841); conditions: at 0.1 µM;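 also: values are mean percent inhibition of GSK3B activity, from the GSK Published Kinase Inhibitor Set (PKIS) screening dataset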
# Chain of Glycogen synthase kinase-3 beta (Homo sapiens) (P49841 whole entry, looked up): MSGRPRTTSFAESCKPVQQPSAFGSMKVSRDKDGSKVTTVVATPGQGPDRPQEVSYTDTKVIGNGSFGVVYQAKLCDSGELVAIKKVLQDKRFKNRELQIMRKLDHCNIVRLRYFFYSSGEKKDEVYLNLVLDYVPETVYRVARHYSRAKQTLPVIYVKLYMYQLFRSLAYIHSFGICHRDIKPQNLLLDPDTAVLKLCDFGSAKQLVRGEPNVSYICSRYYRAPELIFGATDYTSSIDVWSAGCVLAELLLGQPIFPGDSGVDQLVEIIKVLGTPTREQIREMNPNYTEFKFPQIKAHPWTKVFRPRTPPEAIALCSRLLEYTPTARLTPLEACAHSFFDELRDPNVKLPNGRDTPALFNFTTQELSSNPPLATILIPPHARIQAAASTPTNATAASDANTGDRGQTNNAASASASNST
# Chain of Dual specificity tyrosine-phosphorylation-regulated kinase 1B (Homo sapiens) (Q9Y463 whole entry, looked up): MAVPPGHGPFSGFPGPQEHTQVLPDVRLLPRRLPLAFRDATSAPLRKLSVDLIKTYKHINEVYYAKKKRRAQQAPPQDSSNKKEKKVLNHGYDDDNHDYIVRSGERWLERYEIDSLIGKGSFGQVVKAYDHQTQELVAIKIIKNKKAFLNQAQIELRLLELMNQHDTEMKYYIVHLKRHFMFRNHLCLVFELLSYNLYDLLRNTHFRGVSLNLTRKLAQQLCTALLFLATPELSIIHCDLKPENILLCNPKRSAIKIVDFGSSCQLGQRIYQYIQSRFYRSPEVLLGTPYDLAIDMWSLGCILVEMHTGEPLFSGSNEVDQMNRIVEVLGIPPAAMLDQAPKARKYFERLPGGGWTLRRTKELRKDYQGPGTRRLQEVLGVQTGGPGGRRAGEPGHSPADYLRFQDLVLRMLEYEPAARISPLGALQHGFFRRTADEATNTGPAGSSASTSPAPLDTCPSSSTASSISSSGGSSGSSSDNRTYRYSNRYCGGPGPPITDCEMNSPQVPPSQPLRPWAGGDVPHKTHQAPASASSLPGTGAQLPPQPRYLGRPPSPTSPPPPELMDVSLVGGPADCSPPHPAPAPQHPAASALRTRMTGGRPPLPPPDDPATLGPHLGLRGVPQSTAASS
# Chain of Dual specificity protein kinase CLK3 (Homo sapiens) (P49761 whole entry, looked up): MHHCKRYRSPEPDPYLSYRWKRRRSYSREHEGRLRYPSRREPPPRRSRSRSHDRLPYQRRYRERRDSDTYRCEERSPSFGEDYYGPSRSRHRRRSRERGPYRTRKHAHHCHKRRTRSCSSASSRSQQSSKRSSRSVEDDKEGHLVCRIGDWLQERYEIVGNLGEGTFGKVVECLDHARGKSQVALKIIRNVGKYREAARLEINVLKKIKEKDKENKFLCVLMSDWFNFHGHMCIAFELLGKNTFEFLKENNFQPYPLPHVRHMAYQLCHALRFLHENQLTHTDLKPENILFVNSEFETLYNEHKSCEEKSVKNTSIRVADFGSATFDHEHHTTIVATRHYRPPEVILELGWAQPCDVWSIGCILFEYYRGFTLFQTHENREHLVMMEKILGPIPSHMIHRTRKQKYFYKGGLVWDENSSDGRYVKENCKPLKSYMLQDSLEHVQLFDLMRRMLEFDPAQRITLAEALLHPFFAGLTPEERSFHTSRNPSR
# Chain of Glycogen synthase kinase-3 alpha (Homo sapiens) (P49840 2-483 limits assumed): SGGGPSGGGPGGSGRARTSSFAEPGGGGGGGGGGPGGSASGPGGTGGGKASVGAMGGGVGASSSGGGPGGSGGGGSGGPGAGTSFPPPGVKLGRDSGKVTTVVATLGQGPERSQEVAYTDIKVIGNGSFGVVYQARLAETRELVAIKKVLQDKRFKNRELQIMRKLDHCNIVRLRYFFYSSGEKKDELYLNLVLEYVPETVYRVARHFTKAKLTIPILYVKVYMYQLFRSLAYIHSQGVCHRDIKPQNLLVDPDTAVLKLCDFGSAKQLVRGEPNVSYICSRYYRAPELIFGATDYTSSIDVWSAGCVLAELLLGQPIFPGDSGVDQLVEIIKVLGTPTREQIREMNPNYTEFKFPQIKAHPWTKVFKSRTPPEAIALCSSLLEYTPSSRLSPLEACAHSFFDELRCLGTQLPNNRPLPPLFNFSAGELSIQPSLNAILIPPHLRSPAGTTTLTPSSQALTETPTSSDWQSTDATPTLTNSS
SMILES,inhibition [1] [%],inhibition [2] [%],inhibition [3] [%],inhibition [4] [%],inhibition [5] [%],inhibition [6] [%],inhibition [7] [%],inhibition [8] [%],inhibition [9] [%],inhibition [10] [%]
Cc1ccc2c(-c3ccnc(Nc4ccccc4)n3)c(-c3ccc(F)cc3)nn2n1,1.61,0.7,5.42,1,3.35,3.2,2.94,9.81,44.8,22.4
O=C(Nc1n[nH]c2cc(-c3ccc(F)cc3)ccc12)C1CC1,1.03,3.64,11,1.08,7.73,2.57,2.75,3.8,14.7,2.61
COC(=O)c1sc(-n2cnc3cc(OC)c(OC)cc32)cc1OCc1ccccc1C(F)(F)F,0.53,1.62,3.44,-1.47,-1.98,3.48,4.12,1.51,4.48,-0.28
COc1ccc(CNC(=O)c2ccc(-c3cc(-c4nnc(C)o4)ccc3C)cc2)cc1,2.16,1.08,1.05,1.53,2.22,0.27,1.42,5.61,17.9,5.31
NS(=O)(=O)c1ccc(N/N=C2\C(=O)Nc3ccc4ncccc4c32)cc1,15,18.6,61.6,13,54.8,6.76,35.7,55.3,80.9,53.5
COc1ccc(-c2cc(-c3c[nH]nc3-c3ccccn3)ccn2)cc1,1.7,2.83,6.71,-0.15,2.54,4.14,3.1,3.67,5.27,3.56
Nc1ncc(-c2cccc(S(N)(=O)=O)c2)c2scc(-c3ccc(F)c(Cl)c3)c12,0.34,2.01,3.66,-0.65,0.74,3.42,2.46,3.06,4.87,2.78
COC(=O)Nc1nc2ccc(Oc3ccc(NC(=O)Nc4cccc(Cl)c4)cc3)cc2[nH]1,-1.09,-1.75,-2.75,-1.02,-0.33,1.12,-2.41,3.91,3.54,2.92
CC(C)(CO)CNC(=O)c1ccc2c(c1)/C(=N/Nc1ccc(S(N)(=O)=O)cc1)C(=O)N2,9.15,-0.06,7.83,-0.36,1,0.82,9.64,23.2,65.2,22.4
Nc1nc(-c2ccc(F)cc2)c(-c2ccc3ncccc3n2)s1,6.28,8.98,37.4,3.54,19.8,3.22,5.03,12.1,20.8,11
N#Cc1c(NC(=O)c2ccc(F)cc2)sc2c1CCCC2,0.61,0.28,3.62,-0.66,1.05,-0.13,0.26,0.69,2.28,-0.51
COc1ccc(-c2oc3ncnc(N)c3c2-c2ccc(NC(=O)Nc3cc(C(F)(F)F)ccc3F)cc2)cc1,4.8,0.67,2.07,-0.07,2.26,1.92,5.52,3.93,17.3,3.17
Clc1ccc(-c2nn3ncccc3c2-c2ccnc(Nc3ccccc3)n2)cc1,2.2,2.68,5.74,1.65,3.34,1.34,0.66,1.79,12.2,2.61
O=S(=O)(CCNCc1ccc(-c2ccc3ncnc(Nc4ccc(OCc5cccc(F)c5)c(Cl)c4)c3c2)o1)c1ccccc1,-0.68,3.49,5.29,-0.71,0.19,3.86,2.88,3.49,4.1,2.66
c1ccc(COc2ccc(Nc3ncnc4ccc(-c5ccco5)cc34)cc2)cc1,-0.29,-1.32,3.87,-0.39,0.34,0.31,-1.53,1.11,1.51,0.28
FC(F)(F)c1cccc(-c2nn3ncccc3c2-c2ccnc(Nc3ccc4c(c3)OCCO4)n2)c1,0.79,1.23,2.77,0.78,0.83,2.54,3.26,5.83,22.4,5.36
COc1cccc(-n2ncc3c(N/N=C/c4ccc(F)cc4)ncnc32)c1,6.29,6.93,24.2,4.09,16.3,5.25,18.8,64,87.7,54.6

# From ChEMBL document CHEMBL1961873, “Compounds: GSK PKIS; Assays: Nanosyn kinase panel” (2012)
